About 7,500 (2.1%) of roughly 360,000 compounds were called active. Roughly 20% stayed inconclusive and do not appear here. This is one part of a sample in which actives are shown more often than they occur. Calls come from the whole dose curve; as a rule, active = well fitted inhibition curve with a large enough effect; inconclusive = small, poorly fitted or top-dose-only effect, or effect the other way; inactive = flat fitted curve, though single readings scatter.
Experiment: Nrf2 qHTS screen for inhibitors; note: nearly all actives have a fitted effect of over 60% in size
Settings: A549 ARE-Fluc reporter, luciferase luminescence, 18-24 h; series mostly up to 46 µM; activity change, negative = inhibition: at the top concentration
Excerpt: NIH Molecular Libraries Probe Production Network [MLPCN]
NIH Chemical Genomics Center [NCGC]
Assay Provider: Shyam Biswal, Johns Hopkins University
Nrf2 is a transcription factor that maintains cellular redox homoestasis and protects cells from xenobiotics. Nrf2 binds to the antioxidant response element (ARE) to induce gene expression of a broad spectrum of genes that encode for antioxidants. […] Finding a small molecule that act as an inhibitor of Nrf2 function would represent a novel therapeutic target that could lead to improvement in survival of patients undergoing chemo- and/or radio- therapy.
This is the Nrf2 activity measured in the luminescent read.
1. Shibata, T., et al., Genetic Alteration of Keap1 Confers Constitutive Nrf2 Activation and Resistance to Chemotherapy in Gallbladder Cancer. Gastroenterology, 2008.
2. Sjoblom, T., et al., The consensus coding sequences of human breast and colorectal cancers. Science, 2006. 314(5797): p. 268-74.
NCGC Assay Protocol Summary:
A concentration-response assay was performed with A549 ARE_Fluc cells which are suspended in 5% FBS OPTI-MEM. Five uL were dispensed into 1536-well white TC-treated plate using the Kalypsys dispenser to achieve a density of 5000 cells/well in all columns except column 1. The plate is incubated at 37deg C at 5% CO2 for 2 hours before 23 nL of compounds are added with the Kalypsys pin tool equipped with a 1,536-pin array containing 10-nL slotted pins (FP1S10, 0.457-mm diameter, 50.8 mm long; V&P Scientific). The control compounds Budesonide and Staurosporine are both added at a concentration of 2mM and Budesonide is also added as a 1:10 titration, starting at 200uM, to achieve dose-response. After an 18-24 hour incubation at 37deg C at 5% CO2, 5ul of medium is added to column 1. Afterwards 1ul of 5x of CellTiter-Fluor (Promega) is added to every well. The plate is then incubated at 37deg C at 5% CO2 for 30 minutes before they are read on the ViewLux (Perkin Elmer) for a fluorescent read Ex=405(10)/Em=525(10) for a 3 second exposure, 2x binning, and high gain. Then 3 uL of 3x BugLite is dispensed into all wells and the plate is incubated at ambient room temperature for 15 minutes. Afterwards another ViewLux read is performed using the clear filter to get a luminescent read with the settings of 40 second exposure, 2x binning, and high gain. Cytotoxicity is assessed through the first fluorescent read and then biochemical activity against Nrf2 is measured in the luminescent read.
% is set by controls: 0 for no effect and ±100 for the full control effect; potency is the fitted concentration of half-maximal effect.

Compound | activity change, negative = inhibition | Potency
CC(=O)c1c(C)[nH]c(C(=O)OCC(=O)Nc2cc(S(=O)(=O)N3CCCCC3)ccc2C)c1C | -24% (inactive) | 
COc1ccc(NC(=O)C2CCCN(S(=O)(=O)c3cccc4cccnc34)C2)cc1 (stereo not drawn) |  | 23.1 µM (active)
COc1cccc(CNC(=O)CSc2c3c(nc4cc(Cl)ccc24)CCCC3)c1 | -28.8% (inactive) | 
CN(C)C(=O)CCc1ccc2c3c([nH]c2c1)[C@]1(C)[C@@H](C(=O)N2CCCCC2)C[C@H](CC(=O)NCCC2=CCCCC2)C(=O)N1CC3 | -13.1% (inactive) | 
CC(C)Cn1c(=O)c2ccccc2n2c(-c3cccc(Cl)c3)nnc12 | 0.39% (inactive) | 
CC(C[N+](C)(C)C)OC(N)=O (stereo not drawn) | 0.44% (inactive) | 
COc1ccc(-c2cn3c(n2)sc2cc(C(=O)Nc4ccc(F)cc4)ccc23)cc1 | -5.23% (inactive) | 
CCN(CC)S(=O)(=O)c1ccc(NC(=O)c2cccnc2Cl)c(NC(=O)c2cccnc2Cl)c1 |  | 20.6 µM (active)
C=CCC[C@@H](Cc1ccc(F)cc1)C(=O)O[C@H](CNC(=O)[C@H](CC=C)CC(=O)N(CCO)Cc1ccccc1)c1ccccc1 |  | 18.4 µM (active)
CC(C)N(C(=O)CSc1nc(COc2ccccc2)nc2ccccc12)C(C)C | -10.9% (inactive) | 
O=S(=O)(c1ccccc1)c1nc(-c2ccccc2F)oc1NCc1cccnc1 | -22% (inactive) | 
COc1cc2c(cc1OC)C(Cc1cc(OC)c(OC)cc1[N+](=O)[O-])=NCC2 | -10.8% (inactive) | 
CN(CC(=O)NCC(c1ccccc1)N1CCCC1)S(=O)(=O)c1ccc(Cl)cc1 (stereo not drawn) | 13.6% (inactive) | 
CCc1nn(CCCN2CCN(c3cccc(Cl)c3)CC2)c(=O)n1CCOc1ccccc1 |  | 16.4 µM (active)
O=C(O)c1ccc(Cn2c(SCc3ccc(F)cc3)nc3ccncc32)cc1 | 5.55% (inactive) | 
CSCCC(NC(=O)COc1ccccc1)C(=O)OCc1ccc(Cl)cc1 (stereo not drawn) | -14.7% (inactive) | 
CCOC(=O)c1cnc(-n2nc(C)cc2C)nc1NNc1cc(C)nc(-c2ccccc2)n1 |  | 4.11 µM (active)
CC(=O)c1cccc(OCc2cc(C(=O)NC(C)Cc3cccnc3)no2)c1 (stereo not drawn) | 7.73% (inactive) | 
Cc1cc(Br)ccc1NC(=O)Cn1cnc2sc(C)c(S(=O)(=O)N3CCN(C)CC3)c2c1=O | 4.06% [at 9.27 µM] (inactive) | 
CCOC(=O)C1=C(C)NC(=S)NC1c1cccs1 (stereo not drawn) | 7.07% (inactive) | 
CN(Cc1cncn1C)c1ncnc2ccc(-c3ccc4c(c3)OCO4)cc12 | 0% (inactive) | 
CC(=O)OC(C)C[N+](C)(C)C (stereo not drawn) |  | 0.461 µM (active)
CN(C)C(=O)CCc1ccc2c3c([nH]c2c1)[C@]1(CCC2CCCC2)[C@@H](C(=O)N2CCOCC2)C[C@H](CC(=O)NCc2ccco2)C(=O)N1CC3 | 0.0719% (inactive) | 
CC(=O)c1c(C)[nH]c(C(=O)OCC(=O)NCCC(C)C)c1C |  | 11.6 µM (active)

Compound | activity change, negative = inhibition | Potency
Cc1ccc(NC(=O)CSc2cccc3cccnc23)c(C)c1 | 0.544% (inactive) | 
Cc1ccc(NC(=O)COc2ccc(/C=N\NC(=O)c3cccnc3)cc2)cc1C | -21.1% (inactive) | 
O=C(Nc1cccc(S(=O)(=O)Nc2ccc(Cl)cc2)c1)c1ccc2c(c1)OCCO2 |  | 10.3 µM (active)
COc1ccc(Oc2coc3cc(OC(=O)c4cncc(Br)c4)ccc3c2=O)cc1 | -23.2% (inactive) | 
Cc1c(NC(=O)Cc2ccccc2)cccc1-c1nc2cccnc2s1 | 7.43% (inactive) | 
O=C(Nc1ccccc1)Oc1cccc2cccnc12 | 5.41% (inactive) | 
CC(=O)c1c(C)[nH]c(C(=O)OCC(=O)Nc2sc3c(c2C#N)CCCC3)c1C |  | 18.4 µM (active)
OC(COc1ccccc1)CN1CCN(c2cccc(Cl)c2)CC1 (stereo not drawn) | 5.04% (inactive) | 
COc1ccc(NC(=O)CCN2CCN(CCO)CC2)cc1 | 3.24% (inactive) | 
CCCOc1ccc(Cc2c(O)nc(SC)[nH]c2=O)cc1C | 3.9% (inactive) | 
NC(=O)C1CCN(C(=O)c2ccc(C(F)(F)F)cc2)CC1 | -15.4% (inactive) | 
Cc1cccc(-n2c(SCC(N)=O)nc3c(c2=O)C2(CCCCC2)Cc2ccccc2-3)c1 |  | 20.6 µM (active)
CCC(=O)N1CCc2cc(S(=O)(=O)NC(Cc3ccccc3)C(=O)NCc3ccccc3)ccc21 (stereo not drawn) | -2.93% (inactive) | 
Cc1ccccc1-c1cc(C(=O)NCC2CC2)n(CC2CC(c3cccnc3)=NO2)n1 (stereo not drawn) | -9.82% (inactive) | 
C=CCOC(=O)c1ccccc1C(=O)OCC=C | 0.689% (inactive) | 
CCOC(=O)c1ccc(N2C(=O)c3n[nH]c(-c4ccco4)c3C2c2ccc(O)cc2)cc1 (stereo not drawn) | -16.7% (inactive) | 
CCC(=O)N1CCc2cc(Br)cc(S(=O)(=O)CCC(=O)NCCc3ccc(OC)c(OC)c3)c21 | 5.45% [at 9.27 µM] (inactive) | 
C=CCC1(CC=C)CCCN1C(=O)c1cc(COc2ccc(-n3cncn3)cc2)on1 |  | 8.2 µM (active)
CCc1ccc(S(=O)(=O)n2ccnc2)cc1 | 29.8% (inactive) | 
COc1ccc(-c2csc(N3CCN(Cc4ccc5c(c4)OCO5)CC3)n2)cc1 | -26.4% (inactive) | 
COc1ccc(S(=O)(=O)N2CCCCC2)cc1NC(=O)COc1ccccc1 | -5.84% (inactive) | 
CC(=O)c1c(C)[nH]c(C(=O)OCC(=O)Nc2c(C)n(C)n(-c3ccccc3)c2=O)c1C | -19% (inactive) | 
Cc1ccc(-c2nc3ccccn3c2Nc2ccc(F)cc2)o1 | 11.6% (inactive) | 
Cc1cccc(-n2ncc3c(=O)[nH]c(SCC(=O)Nc4cc(C)on4)nc32)c1 | -6.85% (inactive) | 

Source: PubChem BioAssay AID504444 (National Center for Advancing Translational Sciences (NCATS), 2011)
